Data taken from PMC4336329 (PLoS ONE, 2015).
Among all 310,000 compounds or so, about 14,000 (4.5%) showed an effect of 50% or more. The effect is printed as a negative number. What follows is part of a selection rich in strong results, with near analogues and random picks from the rest.

molecular target: human ether-à-go-go-related gene (hERG) potassium channel (human, UniProt Q12809); assay: primary screen, population patch clamp on CHO cells stably expressing hERG; higher = less effect of the substance
Sequence (Q12809 whole entry, looked up): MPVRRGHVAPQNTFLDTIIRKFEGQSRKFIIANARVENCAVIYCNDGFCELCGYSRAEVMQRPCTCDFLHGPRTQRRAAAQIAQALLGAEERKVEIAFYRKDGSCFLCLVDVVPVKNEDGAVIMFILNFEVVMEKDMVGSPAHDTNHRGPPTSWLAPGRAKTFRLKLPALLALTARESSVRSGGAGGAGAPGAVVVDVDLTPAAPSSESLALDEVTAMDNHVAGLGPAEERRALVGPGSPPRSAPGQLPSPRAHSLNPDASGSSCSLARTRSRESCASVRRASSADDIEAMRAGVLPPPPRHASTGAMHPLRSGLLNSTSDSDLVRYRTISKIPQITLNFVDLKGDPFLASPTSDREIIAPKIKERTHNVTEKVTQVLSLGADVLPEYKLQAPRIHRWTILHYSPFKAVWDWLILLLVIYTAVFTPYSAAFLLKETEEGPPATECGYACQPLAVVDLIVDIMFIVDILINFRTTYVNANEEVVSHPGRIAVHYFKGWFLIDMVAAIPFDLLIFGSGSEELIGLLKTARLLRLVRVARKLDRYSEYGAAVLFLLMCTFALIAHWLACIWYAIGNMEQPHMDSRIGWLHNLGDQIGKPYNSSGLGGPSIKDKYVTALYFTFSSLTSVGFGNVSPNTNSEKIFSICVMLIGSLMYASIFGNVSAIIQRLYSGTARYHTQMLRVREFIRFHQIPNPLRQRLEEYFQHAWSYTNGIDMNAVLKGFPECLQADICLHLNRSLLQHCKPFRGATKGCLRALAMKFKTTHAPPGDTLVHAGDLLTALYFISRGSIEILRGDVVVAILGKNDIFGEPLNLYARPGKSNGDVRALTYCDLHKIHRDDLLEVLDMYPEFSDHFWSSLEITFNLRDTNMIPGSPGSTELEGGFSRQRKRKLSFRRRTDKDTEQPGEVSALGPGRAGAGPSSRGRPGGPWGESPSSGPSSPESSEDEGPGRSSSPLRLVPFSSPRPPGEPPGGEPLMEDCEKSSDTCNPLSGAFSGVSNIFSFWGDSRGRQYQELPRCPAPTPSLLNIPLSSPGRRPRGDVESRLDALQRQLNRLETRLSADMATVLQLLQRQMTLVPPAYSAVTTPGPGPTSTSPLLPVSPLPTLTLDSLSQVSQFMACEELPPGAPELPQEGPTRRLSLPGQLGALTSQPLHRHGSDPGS
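Also: peak tail current of the secondary pulse compared with the same well before compound.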

Row | Compound | hERG current change (%, negative = inhibition) at 10uM [%]
1 | O=C1CN(C(=O)c2ccccc2[N+](=O)[O-])C(c2ccccc2)c2cc(Br)ccc2N1 (stereo not drawn) | -66.5
2 | COCCNC(=O)c1noc2c1CCc1cc(OC)ccc1-2 | -6.83
3 | Cc1cc(C)n(-c2ccc(C(=O)Nc3ccc(S(=O)(=O)N(C)C)cc3)cc2)n1 | -40.8
4 | COc1cc(CCC(=O)N2CCN(c3ccccc3)CC2)cc(OC)c1OC | -58.5
5 | COCCn1c(SCC(=O)/C=C2\N(C)c3ccccc3C2(C)C)nnc1-c1ccncc1 | -37.4
6 | CC1=NN(C(N)=S)C(=O)C1N=Nc1cccc(Cl)c1 (stereo not drawn) | 17.2
7 | Cc1ccc(NC(=O)c2cc([N+](=O)[O-])ccc2N2CCOCC2)cc1S(=O)(=O)N1CCOCC1 | -46
8 | O=C(CSc1ncnc2sccc12)Nc1ccccc1 | 21.2
9 | c1ccc2c(c1)ncn2-c1ncnc2sc3c(c12)CCCC3 | -27.2
10 | COC(=O)[C@@]1(Cc2ccccc2)C=C[C@@H](C)N1C(C)=O | 2.06
11 | O=C(O)C(=O)O.O=[N+]([O-])c1ccc(Oc2ccc(C(F)(F)F)cn2)cc1 | -53.9
12 | O=C(Nc1ccccc1)N1CCC(c2ccccc2)C1 (stereo not drawn) | -4.49
13 | Cc1ccc(CNC(=O)/C=C/c2ccc(S(=O)(=O)NCc3ccco3)cc2)cc1 | -1.37
14 | COc1cc(OC)cc(C(=O)N2CCC(C(=O)c3ccc(F)cc3)CC2)c1 | -30.8
15 | COc1cc2nc(-c3cccs3)oc(=O)c2cc1OC | 4.77
16 | COc1ccc(C(=O)NC2CC2)cc1OC1CCN(Cc2ccccc2O)CC1 | -102
17 | CCN1/C(=C/C=C/C=C/C=C/c2sc3ccccc3[n+]2CC)Sc2ccccc21.[I-] | -49.5
18 | CC(=O)Nc1ccc(S(=O)(=O)N2CCCN(S(=O)(=O)c3ccc(NC(C)=O)cc3)CC2)cc1 | -0.406
19 | COc1cc2ccccc2cc1C(=O)NNC(=O)c1ccccc1O | 7.31
20 | CC(=O)Oc1ccc(-c2ccc(C(=O)OCC(=O)N(C)CC(=O)Nc3ccccc3Cl)cc2)cc1 | -68.9
21 | CN(CC(=O)Nc1c(Cl)cccc1Cl)C(=O)c1ccncc1 | 19.4
22 | COc1ccc(C(=O)Nc2ccc(Cl)cc2F)cc1S(=O)(=O)N1CCCC1 | -48.1
23 | COc1cccc(N2CCN(C(=O)c3oc4ccccc4c3NC(=O)Cc3ccc(OC)c(OC)c3)CC2)c1 | -14.1
24 | S=C1NC(c2ccccc2)=CC(c2ccccc2)N1 (stereo not drawn) | 6.64
25 | C/C(=N\NC(=O)c1c(Br)c(C)nn1C)c1cccc(NC(=O)C2CCC2)c1 | -19.4
26 | COc1ccc(CN2CCCC(C(=O)Nc3cccc(-n4cnnn4)c3)C2)c(C)c1C (stereo not drawn) | -62.7
27 | NC(=O)C1(N2CCCCC2)CCN(C2CC(=O)N(Cc3cccs3)C2=O)CC1 (stereo not drawn) | 6.12
28 | CSc1nc2ccccc2n1Cc1cccc([N+](=O)[O-])c1 | -44.8
29 | Cc1cc2nnc(SCC(=O)NCc3cccs3)n2c(N)n1 | -8.37
30 | COc1cccc(OC)c1OCCCCN1CCC(Cc2ccccc2)CC1.O=C(O)C(=O)O | -81.9
